Source: PubChem BioAssay (Tox21)
Records with an inconclusive call do not appear. A number with no mark means an inactive call. The source made the active and inactive calls. Calls follow the shape of the dose curve; as a rule, active = well fitted inhibition curve with a large enough effect in the repeat runs; inconclusive = weak or mixed curves; inactive = no such curve, though single readings can be large or run the other way.
% is scaled to controls: 0 for no effect and ±100 for the full control effect; potency is read from the fitted curve at half-maximal effect.
Also: nearly all actives have a fitted effect of over 50% in size.

What follows are compounds tested against Cytochrome P450 2C9 (Homo sapiens) (UniProt P11712) (assay: Cytochrome P450 Family 2 Subfamily C Member 9 (CYP2C9) small molecule antagonists: luciferase reporter qHTS assay (AID 1671198)). Details: P450-Glo CYP2C9 enzyme assay, luciferin luminescence; series mostly up to 115 µM; activity change, negative = inhibition: at the top concentration.
Cytochrome P450 2C9 (Homo sapiens), sequence (P11712 whole entry, looked up): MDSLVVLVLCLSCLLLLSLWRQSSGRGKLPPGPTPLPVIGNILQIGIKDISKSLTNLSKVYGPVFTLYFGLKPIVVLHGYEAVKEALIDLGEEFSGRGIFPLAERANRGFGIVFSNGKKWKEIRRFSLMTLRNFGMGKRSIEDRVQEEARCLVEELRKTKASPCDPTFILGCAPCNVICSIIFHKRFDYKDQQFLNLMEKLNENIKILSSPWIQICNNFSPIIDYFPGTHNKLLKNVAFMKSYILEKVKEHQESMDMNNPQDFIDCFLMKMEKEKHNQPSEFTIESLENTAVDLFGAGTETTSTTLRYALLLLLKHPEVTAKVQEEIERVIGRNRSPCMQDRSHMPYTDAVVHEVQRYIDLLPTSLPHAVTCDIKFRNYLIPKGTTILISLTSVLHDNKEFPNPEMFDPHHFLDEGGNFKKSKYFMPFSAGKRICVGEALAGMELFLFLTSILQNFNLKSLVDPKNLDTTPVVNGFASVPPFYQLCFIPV
Method in brief: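 P450-Glo proluciferin substrate with CYP2C9 enzyme; 10 min RT preincubation, then NADPH regeneration 1 h at 37C; luciferin detection reagent 20 min RT, luminescence in relative luminescence units.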
With `O=C(O)c1cccc(-c2noc(-c3ccccc3F)n2)c1` the Potency was 2.45 µM (active).
With `CN1CCCC(CC2c3ccccc3Sc3ccccc32)C1` (configuration not stated) the “activity change, negative = inhibition” value was 0.327% [at 53 µM].
For `O=C(O)CCC(=O)C(=O)O`, the “activity change, negative = inhibition” value was 1.06%.
`O=C=Nc1ccc(Cl)c(Cl)c1` was tested, and the Potency was 39.3 µM (active).
`O=[N+]([O-])c1ccc(O/N=C/c2cc(Br)c(O)c(Br)c2)c([N+](=O)[O-])c1` was tested, and the Potency was 9.98 µM (active).
For `CCCC(C(=O)OCCN(CC)CC)(c1ccccc1)c1ccccc1`, the Potency was 13.8 µM (active).
With `C=C1C[C@@]23CC[C@H]4[C@@](C)(CCC[C@@]4(C)C(=O)O[C@@H]4O[C@H](CO)[C@@H](O)[C@H](O)[C@H]4O)[C@@H]2CC[C@]1(O[C@@H]1O[C@H](CO)[C@@H](O)[C@H](O[C@@H]2O[C@H](CO)[C@@H](O)[C@H](O)[C@H]2O)[C@H]1O[C@@H]1O[C@H](CO)[C@@H](O)[C@H](O)[C@H]1O)C3` the “activity change, negative = inhibition” value was 7.68%.
With `CC(C)Nc1cccnc1N1CCN(C(=O)c2cc3cc(NS(C)(=O)=O)ccc3[nH]2)CC1` the Potency was 2.75 µM (active).
In the case of `CC(CC1c2ccccc2CCc2ccccc21)CN(C)C` (configuration not stated), the “activity change, negative = inhibition” value was -10.1% [at 53 µM].
`COc1cc(C(=O)NCCCCCC(=O)O)cc(OC)c1OC` was tested, and the “activity change, negative = inhibition” value was -1.64% [at 53 µM].
For `CC1=C(Br)C(=O)C(Br)=C/C1=C(/c1ccccc1S(=O)(=O)O)c1cc(Br)c(O)c(Br)c1C`, the Potency was 15.3 µM (active).
With `N#CCCN(CCO)CCO` the “activity change, negative = inhibition” value was 0.906%.
In the case of `CC(C)(C)C(=O)C(=O)O`, the “activity change, negative = inhibition” value was 1.21%.
`CC1CC(C)C(=O)C1=O` (configuration not stated) was tested, and the “activity change, negative = inhibition” value was -19.7%.
For `CC(=O)c1cc2ccccc2s1`, the “activity change, negative = inhibition” value was 13.3% [at 53 µM].
With `C/C=C/C=C/C=O` the “activity change, negative = inhibition” value was 0.671%.
For `C=CCc1ccccc1OCC(O)CNC(C)C` (configuration not stated), the “activity change, negative = inhibition” value was -1.29% [at 53 µM].
`O=C(/C=C/c1ccccc1)OCCc1ccccc1` was tested, and the Potency was 25.2 µM (active).
In the case of `O=[N+]([O-])c1ccc(Nc2ccc(Nc3ccccc3)c(S(=O)(=O)O)c2)c([N+](=O)[O-])c1`, the Potency was 35.6 µM (active).
With `COC(=O)c1nc(Cl)c(Cl)nc1N` the “activity change, negative = inhibition” value was -11% [at 53 µM].
For `CCCCCC#CC(=O)OC`, the Potency was 63.3 µM (active).
`Oc1c(I)cc(I)c2cccnc12` was tested, and the “activity change, negative = inhibition” value was -5.45% [at 53 µM].
In the case of `C[C@]1(Cn2ccnn2)[C@H](C(=O)O)N2C(=O)C[C@H]2S1(=O)=O`, the “activity change, negative = inhibition” value was 21.5% [at 53 µM].
With `C=C(C)[C@@H]1CCC2=CCC[C@@H](C)[C@]2(C)C1` the Potency was 63.3 µM (active).
In the case of `CCC(OCCCOC)OC(C)=O` (configuration not stated), the “activity change, negative = inhibition” value was -14.1%.
`CCOC(=O)c1ccc(C#Cc2ccc3c(c2)C(C)(C)CCS3)nc1` was tested, and the “activity change, negative = inhibition” value was -18.5% [at 53 µM].
`O=C(Cn1ccnc1[N+](=O)[O-])NCCO` was tested, and the “activity change, negative = inhibition” value was 1.05% [at 53 µM].
In the case of `NC1[C@H]2CN(c3nc4c(cc3F)c(=O)c(C(=O)O)cn4-c3ccc(F)cc3F)C[C@@H]12` (some centres not stated), the “activity change, negative = inhibition” value was -5.22% [at 53 µM].
With `C=COCC(C)C` the “activity change, negative = inhibition” value was 2.76%.
For `NCCNCCO`, the “activity change, negative = inhibition” value was -8.27%.
In the case of `Oc1ccc(Cl)c2cccnc12`, the “activity change, negative = inhibition” value was -7.72% [at 53 µM].
In the case of `C[C@@H](O)[C@H]1C(=O)N2C(C(=O)O)=C([C@H]3CCCO3)S[C@H]12`, the “activity change, negative = inhibition” value was -5.43% [at 53 µM].
`COC(=O)C1=C(C)NC(C)=C(C(=O)O[C@@H]2CCCN(Cc3ccccc3)C2)[C@@H]1c1cccc([N+](=O)[O-])c1` was tested, and the Potency was 0.871 µM (active).
For `C1COC1`, the “activity change, negative = inhibition” value was 2.41%.
`C[C@@H](O[C@H]1OCCN(Cc2n[nH]c(=O)[nH]2)[C@H]1c1ccc(F)cc1)c1cc(C(F)(F)F)cc(C(F)(F)F)c1` was tested, and the Potency was 13.8 µM (active).
For `O=c1cc(-c2ccccc2)oc2ccc3ccccc3c12`, the Potency was 3.17 µM (active).
With `CCOC(=O)c1ccc(O)c(O)c1` the “activity change, negative = inhibition” value was 87.7% [at 53 µM].
For `O=C(O)C[C@H](NC(=O)OCc1ccccc1)C(=O)O`, the “activity change, negative = inhibition” value was 6.63%.
In the case of `O=c1[nH]c2ccc(Cl)cc2o1`, the “activity change, negative = inhibition” value was -9.87%.

These compounds were tested against Cytochrome P450 1A2 (Homo sapiens) (UniProt P05177) (assay: Cytochrome P450 Family 1 Subfamily A Member 2 (CYP1A2) small molecule antagonists: luciferase reporter qHTS assay (AID 1671199)). Details: P450-Glo CYP1A2 enzyme, luciferin luminescence, 1 h; series mostly up to 53 µM; activity change, negative = inhibition: at the top concentration.
Cytochrome P450 1A2 (Homo sapiens), sequence (P05177 whole entry, looked up): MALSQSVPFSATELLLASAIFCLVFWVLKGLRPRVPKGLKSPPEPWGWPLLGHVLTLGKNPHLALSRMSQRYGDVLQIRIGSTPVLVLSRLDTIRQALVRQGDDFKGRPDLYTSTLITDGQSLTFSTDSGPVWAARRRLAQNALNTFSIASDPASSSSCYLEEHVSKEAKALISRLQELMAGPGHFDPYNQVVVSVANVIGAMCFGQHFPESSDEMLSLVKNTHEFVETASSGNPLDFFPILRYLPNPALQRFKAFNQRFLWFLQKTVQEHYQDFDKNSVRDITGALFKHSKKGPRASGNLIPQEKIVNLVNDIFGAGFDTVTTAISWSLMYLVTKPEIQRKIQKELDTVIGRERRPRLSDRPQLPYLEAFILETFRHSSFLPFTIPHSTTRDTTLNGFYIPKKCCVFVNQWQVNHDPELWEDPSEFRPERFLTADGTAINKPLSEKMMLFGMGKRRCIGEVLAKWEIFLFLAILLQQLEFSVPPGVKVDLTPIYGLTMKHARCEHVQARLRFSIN
Method in brief: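 Quantitative high-throughput format using the P450-Glo CYP1A2 system. Reaction initiated by NADPH regeneration solution, 1 h at room temperature, then stopped with detection reagent; luminescence measured 20 min later.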
In the case of `O=C(O)c1cccc(-c2noc(-c3ccccc3F)n2)c1`, the Potency was 4.56 µM (active).
For `CN1CCCC(CC2c3ccccc3Sc3ccccc32)C1` (configuration not stated), the “activity change, negative = inhibition” value was 2.54%.
`O=C(O)CCC(=O)C(=O)O` was tested, and the “activity change, negative = inhibition” value was -7.32% [at 115 µM].
`O=C=Nc1ccc(Cl)c(Cl)c1` was tested, and the Potency was 35 µM (active).
In the case of `O=[N+]([O-])c1ccc(O/N=C/c2cc(Br)c(O)c(Br)c2)c([N+](=O)[O-])c1`, the “activity change, negative = inhibition” value was -13.1% [at 115 µM].
In the case of `CCCC(C(=O)OCCN(CC)CC)(c1ccccc1)c1ccccc1`, the “activity change, negative = inhibition” value was -1.69%.
In the case of `C=C1C[C@@]23CC[C@H]4[C@@](C)(CCC[C@@]4(C)C(=O)O[C@@H]4O[C@H](CO)[C@@H](O)[C@H](O)[C@H]4O)[C@@H]2CC[C@]1(O[C@@H]1O[C@H](CO)[C@@H](O)[C@H](O[C@@H]2O[C@H](CO)[C@@H](O)[C@H](O)[C@H]2O)[C@H]1O[C@@H]1O[C@H](CO)[C@@H](O)[C@H](O)[C@H]1O)C3`, the “activity change, negative = inhibition” value was -12.8% [at 115 µM].
In the case of `CC(C)Nc1cccnc1N1CCN(C(=O)c2cc3cc(NS(C)(=O)=O)ccc3[nH]2)CC1`, the “activity change, negative = inhibition” value was -21.1%.
For `CC(CC1c2ccccc2CCc2ccccc21)CN(C)C` (configuration not stated), the “activity change, negative = inhibition” value was 3.69%.
`COc1cc(C(=O)NCCCCCC(=O)O)cc(OC)c1OC` was tested, and the “activity change, negative = inhibition” value was -8.56%.
`CC1=C(Br)C(=O)C(Br)=C/C1=C(/c1ccccc1S(=O)(=O)O)c1cc(Br)c(O)c(Br)c1C` was tested, and the Potency was 19.2 µM (active).
For `N#CCCN(CCO)CCO`, the “activity change, negative = inhibition” value was -1.18% [at 115 µM].
`CC(C)(C)C(=O)C(=O)O` was tested, and the “activity change, negative = inhibition” value was -7.42% [at 115 µM].
In the case of `CC1CC(C)C(=O)C1=O` (configuration not stated), the “activity change, negative = inhibition” value was -11% [at 115 µM].
In the case of `CC(=O)c1cc2ccccc2s1`, the Potency was 6.92 µM (active).
With `C/C=C/C=C/C=O` the “activity change, negative = inhibition” value was -23.9% [at 115 µM].
With `C=CCc1ccccc1OCC(O)CNC(C)C` (configuration not stated) the Potency was 12.3 µM (active).
In the case of `O=C(/C=C/c1ccccc1)OCCc1ccccc1`, the Potency was 6.33 µM (active).
`O=[N+]([O-])c1ccc(Nc2ccc(Nc3ccccc3)c(S(=O)(=O)O)c2)c([N+](=O)[O-])c1` was tested, and the “activity change, negative = inhibition” value was -20.6% [at 115 µM].
With `COC(=O)c1nc(Cl)c(Cl)nc1N` the Potency was 4.36 µM (active).
`CCCCCC#CC(=O)OC` was tested, and the “activity change, negative = inhibition” value was -5.15% [at 115 µM].
`Oc1c(I)cc(I)c2cccnc12` was tested, and the “activity change, negative = inhibition” value was 9.8%.
With `C[C@]1(Cn2ccnn2)[C@H](C(=O)O)N2C(=O)C[C@H]2S1(=O)=O` the “activity change, negative = inhibition” value was 13.8%.
In the case of `C=C(C)[C@@H]1CCC2=CCC[C@@H](C)[C@]2(C)C1`, the “activity change, negative = inhibition” value was -25.3% [at 115 µM].
`CCC(OCCCOC)OC(C)=O` (configuration not stated) was tested, and the Potency was 36.4 µM (active).
With `CCOC(=O)c1ccc(C#Cc2ccc3c(c2)C(C)(C)CCS3)nc1` the “activity change, negative = inhibition” value was -7.09%.
For `O=C(Cn1ccnc1[N+](=O)[O-])NCCO`, the “activity change, negative = inhibition” value was 7.12%.
In the case of `NC1[C@H]2CN(c3nc4c(cc3F)c(=O)c(C(=O)O)cn4-c3ccc(F)cc3F)C[C@@H]12` (some centres not stated), the “activity change, negative = inhibition” value was -0.119%.
For `C=COCC(C)C`, the “activity change, negative = inhibition” value was -1.21% [at 115 µM].
With `NCCNCCO` the “activity change, negative = inhibition” value was -28.5% [at 115 µM].
For `Oc1ccc(Cl)c2cccnc12`, the “activity change, negative = inhibition” value was -7.95%.
With `C[C@@H](O)[C@H]1C(=O)N2C(C(=O)O)=C([C@H]3CCCO3)S[C@H]12` the “activity change, negative = inhibition” value was -20.4%.
With `C1COC1` the “activity change, negative = inhibition” value was -13.2% [at 115 µM].
`C[C@@H](O[C@H]1OCCN(Cc2n[nH]c(=O)[nH]2)[C@H]1c1ccc(F)cc1)c1cc(C(F)(F)F)cc(C(F)(F)F)c1` was tested, and the “activity change, negative = inhibition” value was -5.98%.
With `O=c1cc(-c2ccccc2)oc2ccc3ccccc3c12` the Potency was 5.64 µM (active).
With `CCOC(=O)c1ccc(O)c(O)c1` the Potency was 27.5 µM (active).
In the case of `O=C(O)C[C@H](NC(=O)OCc1ccccc1)C(=O)O`, the “activity change, negative = inhibition” value was -19.2% [at 115 µM].
`O=c1[nH]c2ccc(Cl)cc2o1` was tested, and the Potency was 10 µM (active).
